According to PubChem BioAssay:
The source made the active and inactive calls.

Legend:
[1] = small molecules captured by biotinylated probe aFSTL3 – biochemical, small-molecule microarray, fluorescence 635/667, stem cell growth factor project, primary screen (AID 1064); conditions: higher = more signal;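 note: measures binding of the biotinylated anti-FSTL3 antibody to printed compounds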
[2] = binders from COS7 lysate, DM2A8 probe, primary screen, torsin A project, cell lysate, small-molecule microarray, fluorescence 635/667 (AID 1065); conditions: higher = more signal, COS7 lysate expressing mutant human TOR1A
[3] = small molecules captured by biotinylated probe aFGF2 – biochemical, small-molecule microarray, fluorescence 635/667, stem cell growth factor project, primary screen (AID 1067); conditions: higher = more signal;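 note: measures binding of biotinylated aFGF2 protein to printed compounds on slides; z-score merges feature fluorescence and signal-to-noise across triplicate slides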
[4] = small molecules captured by biotinylated probe aFGF10 – biochemical, small-molecule microarray, fluorescence 635/667, stem cell growth factor project, primary screen (AID 1071); conditions: higher = more signal;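 note: score merges 667 nm spot intensity and signal to noise from triplicate slides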
[5] = molecular target: Neurogenic locus notch homolog protein 2 (Homo sapiens) (UniProt Q04721); assay: small molecules binding Notch2 protein – biochemical, small-molecule microarray, 635 nm fluorescence, stem cell growth factors, primary screen (AID 1073); conditions: higher = more signal
[6] = molecular target: Pro-neuregulin-1, membrane-bound isoform (Homo sapiens) (UniProt Q02297); assay: small molecules binding neuregulin-1 protein – biochemical, small-molecule microarray, fluorescence 635/667, psychiatric disease protein project, primary screen (AID 1075); conditions: NRG1 binding, 635 nm fluorescence, higher = more signal;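 note: score combines 667 nm spot fluorescence with signal to noise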
Pro-neuregulin-1, membrane-bound isoform (Homo sapiens), sequence (Q02297 whole entry, looked up, the tested form may be a part, canonical isoform): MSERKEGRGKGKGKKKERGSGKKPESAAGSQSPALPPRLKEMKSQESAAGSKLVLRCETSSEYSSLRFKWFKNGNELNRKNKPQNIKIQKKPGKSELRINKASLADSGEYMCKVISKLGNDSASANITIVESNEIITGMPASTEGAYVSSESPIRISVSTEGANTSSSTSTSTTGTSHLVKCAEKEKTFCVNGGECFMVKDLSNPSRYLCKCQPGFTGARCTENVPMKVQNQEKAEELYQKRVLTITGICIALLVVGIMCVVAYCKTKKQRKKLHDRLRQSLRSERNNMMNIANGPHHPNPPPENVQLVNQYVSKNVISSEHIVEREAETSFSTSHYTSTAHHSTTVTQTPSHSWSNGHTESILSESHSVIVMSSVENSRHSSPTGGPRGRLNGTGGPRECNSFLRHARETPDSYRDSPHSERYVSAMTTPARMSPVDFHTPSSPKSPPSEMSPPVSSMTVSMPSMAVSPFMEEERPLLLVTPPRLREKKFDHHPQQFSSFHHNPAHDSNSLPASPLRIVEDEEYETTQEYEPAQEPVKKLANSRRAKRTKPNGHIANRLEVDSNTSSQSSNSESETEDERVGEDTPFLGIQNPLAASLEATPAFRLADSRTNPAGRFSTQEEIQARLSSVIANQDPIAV

[7] = system: Neuregulin-1 EGF-like domain; assay: small molecules binding NRG1 EGF domain – biochemical, small-molecule microarray, 635 nm fluorescence, primary screen (AID 1081); conditions: higher = more signal;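 note: binding of the protein to compounds printed on small-molecule microarray slides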
[8] = FRG1 expression reporter modulators in myotubes – cell-based, C2C12 myotubes, firefly/Renilla luciferase, luminescence, FRG1 inhibition for FSHD, primary screen (AID 1084); conditions: FRG1 promoter luciferase, higher = more signal, called active from +8 up or from −8 down
[9] = small molecules captured by biotinylated probe aFST – biochemical, small-molecule microarray, fluorescence 635/667, stem cell growth factor project, primary screen (AID 1086); conditions: higher = more signal;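 note: score merges 667 nm fluorescence with signal-to-noise of each printed compound spot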
[10] = binders of probe aHhip on microarray, primary screen, stem cell growth factor project, biochemical, small-molecule microarray, fluorescence 635/667 (AID 1087); conditions: higher = more signal;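 note: score merges spot fluorescence at 667nm with spot signal to noise ratio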
[11] = system: PRMT1 (protein arginine N-methyltransferase 1); assay: small molecules binding arginine methyltransferase PRMT1 – biochemical, small-molecule microarray, 635 nm fluorescence, primary screen (AID 1088); conditions: higher = more signal;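 note: binding of Prmt1 protein to compounds spotted on small-molecule microarray slides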
[12] = growth effects on S. cerevisiae YJM789 – YJM789 clinical isolate, OD600, 24 h, basal, primary screen (AID 1089); conditions: higher = more signal, called active from +8 up or from −8 down;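 note: growth of clinical yeast isolate S. cerevisiae YJM 789 seeded 1000 cells per well; test concentration not given here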
[13] = S. pombe growth modifiers, basal conditions – strain 972, OD600, 24 h, no modulator, primary screen (AID 1090);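 note: basal condition with compound alone and no growth modifier present; test concentration not given here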; conditions: S. pombe 972 growth, higher = more signal, called active from +8 up or from −8 down
[14] = budding yeast growth modifiers under rapamycin – strain BY4716, OD600, 96 h, primary screen (AID 1091); note: test concentration not given here; conditions: S. cerevisiae BY4716 + rapamycin, higher = more signal, called active from +8 up or from −8 down
[15] = molecular target: Torsin-1A-interacting protein 2 (Homo sapiens) (UniProt Q8NFQ8); assay: small molecules binding lysate-expressed LULL1 – cell lysate, human LULL1 lysate, 635/667 nm fluorescence, primary screen (AID 1092); conditions: small-molecule microarray, hLULL1 lysate binding, 635 nm fluorescence; higher = more signal;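 note: probe is lysate of COS7 cells overexpressing human LULL1; score merges per-feature 667 nm fluorescence with signal-to-noise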
Torsin-1A-interacting protein 2 (Homo sapiens), sequence (Q8NFQ8 whole entry, looked up): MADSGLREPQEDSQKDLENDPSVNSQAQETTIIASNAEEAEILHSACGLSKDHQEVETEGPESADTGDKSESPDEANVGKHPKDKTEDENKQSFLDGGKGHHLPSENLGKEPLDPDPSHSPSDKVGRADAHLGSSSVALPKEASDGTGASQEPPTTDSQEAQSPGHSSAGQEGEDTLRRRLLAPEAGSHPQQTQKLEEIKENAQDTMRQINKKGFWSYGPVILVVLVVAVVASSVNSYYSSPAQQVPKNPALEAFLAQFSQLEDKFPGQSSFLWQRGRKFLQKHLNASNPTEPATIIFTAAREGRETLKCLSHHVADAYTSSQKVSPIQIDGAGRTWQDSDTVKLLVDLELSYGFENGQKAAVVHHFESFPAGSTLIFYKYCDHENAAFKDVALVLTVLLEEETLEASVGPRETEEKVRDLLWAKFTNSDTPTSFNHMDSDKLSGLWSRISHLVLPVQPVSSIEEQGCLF

[16] = optical density change of DRC41 E. coli – strain DRC41, OD650, 24 h, E. coli filamentation project, primary screen (AID 1093);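 note: MC1000 strain lacking acrAB efflux and sulA so SOS filamentation is blocked; test concentration not given here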; conditions: E. coli DRC41 growth, higher = more signal, called active from +8 up or from −8 down
[17] = probe aLefty2 binding to arrayed compounds – biochemical, biotinylated probe, 635/667 nm fluorescence, primary screen (AID 1094); conditions: small-molecule microarray, higher = more signal;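 note: score merges spot fluorescence near 667 nm with spot signal-to-noise ratio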
[18] = system: Noggin (protein binding on small-molecule microarray); assay: small molecules binding Noggin protein – biochemical, 635/667 nm fluorescence, primary screen (AID 1095); conditions: 635 nm fluorescence, higher = more signal;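 note: score merges 667 nm feature fluorescence with signal to noise over triplicate slides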
[19] = molecular target: Neurogenic locus notch homolog protein 3 (Homo sapiens) (UniProt Q9UM47); assay: small molecules binding NOTCH3 protein – biochemical, 635/667 nm fluorescence, primary screen (AID 1096); conditions: small-molecule microarray, 635 nm fluorescence, higher = more signal
Neurogenic locus notch homolog protein 3 (Homo sapiens), sequence (Q9UM47 whole entry, looked up): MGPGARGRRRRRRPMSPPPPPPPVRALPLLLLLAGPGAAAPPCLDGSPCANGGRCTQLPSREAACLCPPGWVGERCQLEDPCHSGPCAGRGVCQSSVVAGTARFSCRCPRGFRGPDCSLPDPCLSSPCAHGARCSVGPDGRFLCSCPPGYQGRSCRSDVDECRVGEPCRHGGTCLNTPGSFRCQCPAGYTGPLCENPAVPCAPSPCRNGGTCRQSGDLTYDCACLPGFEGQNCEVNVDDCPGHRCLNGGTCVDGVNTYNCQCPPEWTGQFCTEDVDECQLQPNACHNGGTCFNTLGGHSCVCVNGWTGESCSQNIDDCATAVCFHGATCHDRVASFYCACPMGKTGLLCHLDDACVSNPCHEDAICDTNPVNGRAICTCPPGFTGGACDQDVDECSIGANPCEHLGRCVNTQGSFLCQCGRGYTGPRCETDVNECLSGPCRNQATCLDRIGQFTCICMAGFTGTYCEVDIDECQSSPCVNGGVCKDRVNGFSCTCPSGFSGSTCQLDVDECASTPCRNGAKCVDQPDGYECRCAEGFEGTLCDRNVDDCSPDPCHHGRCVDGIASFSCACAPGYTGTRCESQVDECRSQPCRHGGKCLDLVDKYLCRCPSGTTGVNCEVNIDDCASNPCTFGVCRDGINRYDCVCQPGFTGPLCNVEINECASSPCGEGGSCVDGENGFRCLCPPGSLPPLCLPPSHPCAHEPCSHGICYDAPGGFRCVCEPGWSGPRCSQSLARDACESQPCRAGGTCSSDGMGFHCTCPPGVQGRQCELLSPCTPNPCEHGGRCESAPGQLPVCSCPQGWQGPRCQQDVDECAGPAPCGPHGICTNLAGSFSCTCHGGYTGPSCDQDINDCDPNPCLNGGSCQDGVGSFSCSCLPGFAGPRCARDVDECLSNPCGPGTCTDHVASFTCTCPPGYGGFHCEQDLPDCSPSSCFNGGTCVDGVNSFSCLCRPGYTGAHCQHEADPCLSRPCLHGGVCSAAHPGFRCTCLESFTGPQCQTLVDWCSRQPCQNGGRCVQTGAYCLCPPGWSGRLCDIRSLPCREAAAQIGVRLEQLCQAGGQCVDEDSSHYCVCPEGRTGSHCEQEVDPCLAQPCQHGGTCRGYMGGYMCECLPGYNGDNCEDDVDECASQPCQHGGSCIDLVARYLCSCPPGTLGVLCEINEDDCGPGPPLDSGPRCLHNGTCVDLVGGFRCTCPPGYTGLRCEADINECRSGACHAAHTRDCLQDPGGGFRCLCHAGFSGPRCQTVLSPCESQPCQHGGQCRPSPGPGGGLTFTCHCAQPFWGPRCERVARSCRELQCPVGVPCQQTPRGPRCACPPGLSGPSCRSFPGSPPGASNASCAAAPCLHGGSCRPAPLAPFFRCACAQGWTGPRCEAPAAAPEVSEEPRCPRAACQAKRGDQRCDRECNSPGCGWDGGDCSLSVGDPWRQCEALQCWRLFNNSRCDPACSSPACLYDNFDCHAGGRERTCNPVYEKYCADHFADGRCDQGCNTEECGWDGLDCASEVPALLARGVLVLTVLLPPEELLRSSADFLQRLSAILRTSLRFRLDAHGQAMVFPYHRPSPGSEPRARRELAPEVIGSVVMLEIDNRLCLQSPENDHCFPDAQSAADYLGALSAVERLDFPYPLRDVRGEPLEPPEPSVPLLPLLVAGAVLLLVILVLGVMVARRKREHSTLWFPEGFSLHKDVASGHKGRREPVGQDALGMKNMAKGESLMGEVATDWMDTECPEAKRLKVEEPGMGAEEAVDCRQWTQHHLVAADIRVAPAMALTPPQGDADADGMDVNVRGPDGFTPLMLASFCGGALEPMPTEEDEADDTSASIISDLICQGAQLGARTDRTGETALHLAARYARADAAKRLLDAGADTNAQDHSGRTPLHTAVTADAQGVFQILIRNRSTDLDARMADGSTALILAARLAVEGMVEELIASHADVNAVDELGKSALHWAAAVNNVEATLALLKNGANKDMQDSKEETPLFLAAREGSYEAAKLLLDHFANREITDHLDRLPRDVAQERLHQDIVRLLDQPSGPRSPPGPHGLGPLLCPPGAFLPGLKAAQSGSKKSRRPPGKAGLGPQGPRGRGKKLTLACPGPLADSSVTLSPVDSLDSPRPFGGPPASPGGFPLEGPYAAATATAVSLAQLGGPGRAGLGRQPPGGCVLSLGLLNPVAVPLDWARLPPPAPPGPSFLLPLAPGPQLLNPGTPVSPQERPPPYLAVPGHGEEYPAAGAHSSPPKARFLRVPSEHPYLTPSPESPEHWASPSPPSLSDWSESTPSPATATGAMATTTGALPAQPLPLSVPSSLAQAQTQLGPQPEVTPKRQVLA

[20] = probe aEGFR binding to arrayed compounds – biochemical, biotinylated probe, 635/667 nm fluorescence, primary screen (AID 1097); conditions: small-molecule microarray, higher = more signal;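 note: probe is a biotinylated anti-EGFR antibody binding compounds printed on slides; score combines fluorescence near 667 nm and signal to noise of each spot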

Row | Compound | composite z-score [1] | composite z-score [2] | composite z-score [3] | composite z-score [4] | composite z-score [5] | composite z-score [6] | composite z-score [7] | z-score [8] | composite z-score [9] | composite z-score [10] | composite z-score [11] | z-score [12] | z-score [13] | z-score [14] | composite z-score [15] | z-score [16] | composite z-score [17] | composite z-score [18] | composite z-score [19] | composite z-score [20]
1 | COc1cc(CO)cc(I)c1O[C@H]1C=C(C(=O)NCCO)C[C@@H](N(C(=O)c2cc3ccccc3oc2=O)C2CCCCCC2)[C@@H]1O | -0.386 | 0.419 | -0.0935 | 0.661 | 0.511 | -0.19 | -0.52 | -0.738 (inactive) | -0.0938 | 0.0646 | -0.446 | -0.13 (inactive) | -1.59 (inactive) | -1.26 (inactive) | -0.188 | 1.86 (inactive) | -0.198 | 0.437 | 0.383 | -0.207
2 | CO[C@H]1O[C@H](CO)[C@@H](OC(=O)Nc2ccc(Br)cc2)[C@@H]2OC(=O)[C@H](Cc3cccc(Br)c3)C/C=C/C[C@@H](Cc3cccc(Br)c3)C(=O)O[C@@H]12 | -0.0675 | -0.0034 | -0.135 | 0.0489 | 0.0333 | 0.72 | 1.05 | 1.3 (inactive) | 0.388 | 0.315 | 0.0859 | -0.163 (inactive) | -2.81 (inactive) | 30.3 (active) | 0.763 | 1.26 (inactive) | -0.112 | 0.594 | 0.911 | -0.0828
3 | NCCCCCNC(=O)[C@H]1C[C@H]2C(=O)N[C@@H](Cc3ccccc3)C(=O)N2[C@H]1c1cccc(OCCO)c1 | 2.24 | 0.387 | 0.0364 | 0.116 | 0.352 | 2.05 | 0.408 | 1.27 (inactive) | 1.04 | 0.705 | 0.788 | 0.693 (inactive) | -1.42 (inactive) | -0.763 (inactive) | 1.6 | 0.631 (inactive) | 0.662 | -0.0079 | 0.478 | 0.0115
4 | O=C(NC1CC1)[C@@H]1c2ccccc2C(=O)N(Cc2cc(F)cc(C(F)(F)F)c2)[C@H]1c1ccc(CO)cc1 | 0.388 | 0.195 | -0.172 | 0.327 | -0.697 | -0.13 | 1.04 | -0.594 (inactive) | 0.254 | -0.194 | 1.35 | -1.02 (inactive) | -1.15 (inactive) | -0.926 (inactive) | 2.85 | -0.213 (inactive) | 0.0351 | 0.235 | -0.418 | -0.177
5 | O=C1O[C@H](c2ccccc2)[C@H](c2ccccc2)N2[C@H]1[C@@H](C(=O)N1CCN(c3ncccn3)CC1)[C@]1(C(=O)Nc3ccc(C#CC4=CCCCC4)cc31)[C@H]2c1ccccc1OCCO | -0.218 | 0.337 | 0.009 | 0.548 | 1.25 | 0.694 | 1.26 | -0.342 (inactive) | 0.239 | 0.0139 | 1.53 | 1.08 (inactive) | 0.759 (inactive) | 3.51 (inactive) | 2.65 | 0.071 (inactive) | 0.276 | 0.922 | 1.07 | -0.0493
6 | COCC(=C=CC[C@H](O)c1ccccc1OCCO)CCO | -0.2 | 0.32 | -0.0747 | 0.225 | -0.626 | 1.24 | 0.857 | 0.212 (inactive) | -0.0019 | 0.0373 | 0.43 | -0.594 (inactive) | -0.5 (inactive) | -0.127 (inactive) | 1.8 | 0.309 (inactive) | 0.0041 | 0.698 | 0.318 | -0.1
7 | O=C1NC(=O)C2C1C=CC(C(O)c1ccc(I)cc1)N2Nc1ccccn1 (stereo not given) | 0.193 | 0.142 | 0.0111 | -0.0668 | 0.599 | 1.71 | 0.725 | 0.63 (inactive) | -0.0237 | -0.0173 | 0.321 | -0.353 (inactive) | 0.426 (inactive) | 0.17 (inactive) | 2.56 | -0.956 (inactive) | -0.0328 | 0.143 | 0.15 | -0.0947
8 | COCCCNC(=O)[C@@H]1c2ccccc2C(=O)N(Cc2ccccc2OC)[C@H]1c1ccc(CO)cc1 | -0.169 | 0.64 | -0.0021 | 0.584 | 0.239 | 1.8 | 1.34 | -1.57 (inactive) | -0.0311 | -0.0645 | -0.244 | 0.118 (inactive) | -0.757 (inactive) | -0.921 (inactive) | 2.56 | -0.0935 (inactive) | -0.157 | 1.68 | 0.876 | -0.115
9 | O=C1N(CCS(=O)(=O)c2ccccc2)c2ccccc2[C@@H]2OC(c3ccc(OCCCO)cc3)=N[C@]12Cc1ccccc1 | -0.0695 | 0.437 | -0.165 | 0.307 | 0.849 | 1.38 | 1.29 | -4.02 (inactive) | 0.57 | -0.156 | 1.56 | -2.18 (inactive) | -2.2 (inactive) | 3.02 (inactive) | 2.45 | 0.736 (inactive) | -0.0248 | 1.59 | 1.12 | -0.0435
10 | COCC(=C=CC[C@H](O)c1cccc(OCCO)c1)C[C@H](O)c1cc(Cl)cc(Cl)c1O | -0.173 | 0.0375 | -0.045 | 0.502 | 0.524 | 0.79 | 1.38 | -0.578 (inactive) | 0.181 | -0.281 | 1.54 | 1.11 (inactive) | -0.6 (inactive) | -0.225 (inactive) | 1.29 | 0.706 (inactive) | -0.143 | 0.908 | 1.04 | 0.0837
